PubChem BioAssay
Activity calls are given as the source filed them. Unless noted, the rule behind the calls is not given here.

Legend:
[1] = system: XIP peptide (Xip251-270) binding; assay: XIP fragment 251-270 binding compounds – biochemical, small-molecule microarray, fluorescence 635/667 nm, 0.1 µg/mL protein, primary screen (AID 1182); conditions: fluorescent protein binding, 635 nm, higher = more signal, called active from +8 up or from −8 down
XIP peptide (Xip251-270) = assay: compounds binding XIP fragment 251-270 – biochemical, small-molecule microarray, fluorescence 635/667 nm, 0.5 µg/mL protein, primary screen (AID 1183); conditions: fluorescence 635 nm, higher = more signal
[2] = blood-stage malaria parasite viability loss – strain 3D7, DAPI fluorescence, 100 nL, primary screen (AID 1184);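 note: parasites grown inside human red blood cells in medium with human serum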; conditions: P. falciparum 3D7 growth, 3 d, higher = more signal
[3] = molecular target: Homeobox protein Hox-A13 (Mus musculus) (UniProt Q62424); assay: disruptors of Hoxa13 oligonucleotide interaction – biochemical, fluorescence polarization, labeled oligonucleotide, primary screen (AID 1185); conditions: Hoxa13:DNA binding, 15 min, higher = more signal, called active from +8 up or from −8 down
Sequence of Homeobox protein Hox-A13 (Mus musculus) (Q62424 whole entry, looked up): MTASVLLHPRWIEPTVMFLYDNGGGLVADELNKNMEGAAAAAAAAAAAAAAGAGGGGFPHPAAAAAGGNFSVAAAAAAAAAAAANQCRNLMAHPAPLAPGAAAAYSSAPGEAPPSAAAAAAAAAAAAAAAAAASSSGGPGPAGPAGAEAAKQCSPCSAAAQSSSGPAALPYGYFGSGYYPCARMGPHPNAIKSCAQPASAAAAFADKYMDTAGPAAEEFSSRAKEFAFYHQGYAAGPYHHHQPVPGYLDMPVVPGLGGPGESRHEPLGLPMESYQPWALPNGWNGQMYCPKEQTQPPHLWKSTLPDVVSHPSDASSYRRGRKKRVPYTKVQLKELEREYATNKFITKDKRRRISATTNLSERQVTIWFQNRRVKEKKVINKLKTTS

[4] = blockers of DNA damage checkpoint Chk1 activation – imaging, HeLa, hydroxyurea, phospho-Chk1 antibody, percent positive cells, primary screen (AID 1186); conditions: hydroxyurea-induced phospho-Chk1 immunofluorescence imaging, higher = more signal
[5] = blockers of DNA damage checkpoint Chk1 activation – imaging, HeLa, hydroxyurea, phospho-Chk1 nuclear intensity, primary screen (AID 1187); conditions: hydroxyurea-induced phospho-Chk1 immunofluorescence imaging, higher = more signal

Structure (SMILES) | composite z-score [1] | composite z-score (XIP peptide (Xip251-270)) | z-score [2] | z-score [3] | z-score [4] | z-score [5]
CCOC(=O)C[C@H]1[C@H](OC(=O)Cc2ccc3c(c2)OCO3)[C@@H](NC(=O)c2ccc3ccccc3c2)c2cc(OCCCO)ccc2N1C(=O)c1ccccc1 | 0.0654 (inactive) | 0.263 | 0.168 | -2.57 (inactive) | -0.251 (inactive) | -0.629 (inactive)
O=C1c2ccccc2[C@](Cc2ccccc2I)(C(=O)NC2CC2)[C@H](c2ccc(CO)cc2)N1Cc1ccccc1 | 0.534 (inactive) | 0.63 | -0.35 | -5.1 (inactive) | 0.0675 (inactive) | -0.345 (inactive)
Cc1ccc(S[C@]2(C(=O)NCCN3CCOCC3)CC(=O)N(Cc3ccccc3)[C@@H]2c2ccc(CO)cc2I)cc1 | 0.302 (inactive) | 0.0473 | -1.44 | -1.69 (inactive) | -0.0659 (inactive) | 0.184 (inactive)
[N-]=[N+]=NCc1ccccc1C[C@]1(C(=O)O)N=C(c2ccc(OCCCO)cc2)O[C@H]1c1ccccc1N=[N+]=[N-] | 0.525 (inactive) | 0.771 | -1.57 | -3.84 (inactive) | -0.1 (inactive) | 0.16 (inactive)
COC(=O)[C@@]1(Cc2ccc(F)cc2)[C@@H]2[C@@H](CC(=O)[C@H]2CC(=O)C(=O)N(C)C)CN1C(=O)c1ccccc1 | 0.502 (inactive) | 0.588 | -1.11 | -3.94 (inactive) | 0.0598 (inactive) | 0.186 (inactive)
O=C1C2C=CC(C(O)c3ccc(F)cc3)N(Nc3ccccc3F)C2C(=O)N1c1ccccc1 (centres undefined) | 1.27 (inactive) | 0.252 | 0.712 | -3.25 (inactive) | 0.186 (inactive) | 0.154 (inactive)
C=C(CCCC)/C(=C/C[C@@H](OC(C)=O)c1ccccc1OCCO)c1cnc2ccccc2c1 | -0.475 (inactive) | 0.234 | -3.01 | -5.06 (inactive) | 1.11 (inactive) | 0.212 (inactive)
Cc1ccc(S[C@]2(C(=O)NCC(F)(F)F)CC(=O)N(C(C)C)[C@@H]2c2ccc(CO)cc2I)cc1 | -0.268 (inactive) | -0.467 | -0.181 | -2.7 (inactive) | 0.295 (inactive) | 0.84 (inactive)
CC(=O)N1Cc2ccccc2C[C@@]2(COC(c3ccc(OCCCO)cc3)=N2)C1=O | 1.44 (inactive) | 0.81 | -2.28 | -3.13 (inactive) | -1.01 (inactive) | -1.12 (inactive)
C=CCC(OC(C)=O)[C@@H]1[C@@H](N(Cc2cccc3ccccc23)C(=O)c2ccc(-c3ccccc3)cc2)c2cc(OCCCO)ccc2N1C(=O)Cc1ccc(OC)cc1 (some centres undefined) | -0.162 (inactive) | 0.637 | -1.17 | -1.15 (inactive) | -0.302 (inactive) | -0.0837 (inactive)
COc1ccc([C@H]2OC[C@@H]3CC4(CC=CC4)C(=O)N32)cc1 | -0.302 (inactive) | 0.345 | 0.301 | -0.0645 (inactive) | 0.0257 (inactive) | -0.452 (inactive)
CC(C)N1C(=O)[C@@]2(Cc3ccccc31)c1ccccc1C(=O)N(C1CCCCC1)[C@H]2c1ccc(CO)cc1 | -0.091 (inactive) | 0.709 | -0.288 | -0.666 (inactive) | -0.0292 (inactive) | 0.029 (inactive)
COCCCNC(=O)[C@@]1(Cc2ccccc2)N=C(c2ccc(OCCCO)cc2)O[C@H]1c1ccccc1 | 0.111 (inactive) | 0.752 | -2 | -5.35 (inactive) | 0.129 (inactive) | 0.221 (inactive)
O=C1O[C@H](c2ccccc2)[C@H](c2ccccc2)N2[C@H]1[C@@H](C(=O)Nc1nc3ccccc3s1)[C@]1(C(=O)Nc3ccc(C#CC4(O)CCCCCC4)cc31)[C@H]2c1ccc(OCCO)cc1 | 2.25 (inactive) | 0.663 | -1.8 | -0.979 (inactive) | 0.341 (inactive) | 0.346 (inactive)
C=CCNC(=O)[C@@H]1[C@H]2C(=O)O[C@H](c3ccccc3)[C@H](c3ccccc3)N2[C@H](c2ccccc2OCCO)[C@@]12C(=O)N(C(=O)OCCOC)c1ccc(C#CCNC(N)=O)cc12 | 0.347 (inactive) | 0.66 | -0.531 | -1.84 (inactive) | -0.189 (inactive) | -0.159 (inactive)
C=C(COC)/C(=C/C[C@@H](OC(C)=O)c1ccc(OCCO)cc1)c1cc(C(=O)OC)ccc1OC | 2.57 (inactive) | 0.762 | -3.06 | -4.45 (inactive) | -0.307 (inactive) | -0.333 (inactive)
COCCOC(=O)N1C(=O)[C@@]2(c3cc(C#CC4=CCCCC4)ccc31)[C@H](C(=O)N1CCc3cc(OC)c(OC)cc3C1)[C@H]1C(=O)O[C@H](c3ccccc3)[C@H](c3ccccc3)N1[C@@H]2c1ccc(OCCO)cc1 | 0.173 (inactive) | 0.383 | -2.09 | 3.59 (inactive) | 0.206 (inactive) | 0.631 (inactive)

Structure (SMILES) | composite z-score [1] | composite z-score (XIP peptide (Xip251-270)) | z-score [2] | z-score [3] | z-score [4] | z-score [5]
COc1ccc(C(=O)O[C@H]2CC[C@]3(C)C4=C(CCC3C2(C)C)[C@]2(C)CC[C@H]([C@H](C)CCCC(C)C)[C@@]2(C)CC4)cc1 (some centres undefined) | -0.674 (inactive) | 0.0738 | 0.148 | -1.08 (inactive) | -0.975 (inactive) | -1.15 (inactive)
O=C1NCC(=O)N2[C@@H]1C[C@@H](C(=O)O)[C@H]2c1cccc(OCCO)c1 | 6.39 (inactive) | 1.02 | 0.0934 | -1.39 (inactive) | -0.467 (inactive) | -0.367 (inactive)
C=CCN1C(=O)[C@@]2(O[C@@H](CCO)[C@H]([Si](C)(C)c3ccc(OC)cc3)[C@H]2C)c2cc(NC(=O)c3ccc(OC)cc3)ccc21 | 0.574 (inactive) | 0.208 | -2.77 | -4.58 (inactive) | -0.176 (inactive) | 0.416 (inactive)
CCCCC(=C=CC[C@@H](O)c1ccccc1OCCO)CCO | -0.247 (inactive) | 0.357 | -1.6 | -3.19 (inactive) | 0.525 (inactive) | 0.585 (inactive)
COCCOC(=O)N1C(=O)[C@@]2(c3cc(C#CCCO)ccc31)[C@H](C(=O)N1CCN(c3ncccn3)CC1)[C@H]1C(=O)O[C@H](c3ccccc3)[C@H](c3ccccc3)N1[C@@H]2c1ccccc1OCCO | 0.954 (inactive) | 0.655 | -2.28 | -1.58 (inactive) | -0.0632 (inactive) | 0.111 (inactive)
O=C1C2C=CC(C(O)C(c3ccccc3)c3ccccc3)N(n3cnnc3)C2C(=O)N1Cc1ccccc1 (centres undefined) | 0.23 (inactive) | 0.664 | -0.528 | -3.79 (inactive) | 0.414 (inactive) | -0.402 (inactive)
CC1CC/C=C\[C@H]2OC34C=CCN(c5ccc(Cl)cc5)C(=O)[C@H]3N(CCO)C(=O)[C@]4(C)C2C(=O)O1 (some centres undefined) | 1.21 (inactive) | 0.18 | -0.515 | -4.66 (inactive) | -0.0711 (inactive) | -0.271 (inactive)
COc1ccc(C#Cc2ccc3c(c2)[C@]2(C(=O)N3)[C@H](c3ccccc3OCCO)N3[C@H](c4ccccc4)[C@H](c4ccccc4)OC(=O)[C@H]3[C@@H]2C(=O)O)cc1 | 2.03 (inactive) | 0.695 | -1.27 | -4.32 (inactive) | -0.331 (inactive) | -0.416 (inactive)
O=C1OCC=C[C@H]2OC34C=CCN(CCN5CCOCC5)C(=O)[C@H]3N(CCCO)C(=O)[C@@H]4[C@@H]12 (some centres undefined) | -0.0676 (inactive) | -0.0046 | -1.83 | -4.01 (inactive) | 0.2 (inactive) | 0.099 (inactive)
O=C1O[C@H](c2ccccc2)[C@H](c2ccccc2)N2[C@H]1[C@@H](C(=O)O)[C@]1(C(=O)Nc3ccc(C#CCCO)cc31)[C@H]2c1ccc(O)cc1 | 0.207 (inactive) | 0.901 | -0.136 | -5.42 (inactive) | 0.11 (inactive) | -0.002 (inactive)
Cc1ccc(S[C@]2(C(=O)NCCN3CCOCC3)CC(=O)N(Cc3ccccc3Cl)[C@@H]2c2ccc(CO)cc2)cc1 | -0.255 (inactive) | 0.686 | -1.47 | -4.04 (inactive) | -0.114 (inactive) | -0.121 (inactive)
C=CC[C@@]1(C(N)=O)N=C(c2ccc(OCCCO)cc2)O[C@@H]1c1ccccc1CN=[N+]=[N-] | 1.06 (inactive) | 0.843 | -1.7 | -3.93 (inactive) | 0.586 (inactive) | 1.16 (inactive)
CC(=O)NCCCC[C@@H]1NC(=O)[C@@H]2C[C@H](C(=O)NCCCCN(C)C)[C@H](c3cccc(OCCO)c3)N2C1=O | 0.172 (inactive) | 0.237 | -0.363 | -1.75 (inactive) | -0.281 (inactive) | -0.0329 (inactive)
C=CCOC(=O)[C@@H]1[C@H]2C(=O)O[C@H](c3ccccc3)[C@H](c3ccccc3)N2[C@H](c2ccc(OCCOC(=O)[C@@H]3C[C@@H]4C(=O)N[C@@H](Cc5ccccc5)C(=O)N4[C@@H]3c3ccc(O)cc3)cc2)[C@@]12C(=O)Nc1ccc(I)cc12 | 0.895 (inactive) | 0.736 | -1.95 | -0.584 (inactive) | 0.193 (inactive) | 0.453 (inactive)
C=CCN(Cc1ccccc1)C(=O)C(c1cccs1)N(CCOCCO)C(=O)/C=C\C(=O)O (centres undefined) | -0.467 (inactive) | -0.573 | -0.205 | -1.25 (inactive) | -1.41 (inactive) | -0.806 (inactive)
CN(C)C(=O)[C@@]1(Cc2ccccc2)N=C(c2ccc(OCCCO)cc2)O[C@H]1c1ccccc1N=[N+]=[N-] | -0.111 (inactive) | 0.651 | -1.93 | -4.88 (inactive) | -0.524 (inactive) | -0.793 (inactive)
COC(=O)[C@@]1(Cc2ccc(OC)cc2)[C@H]2c3cc(C(=O)N(C)C)n(Cc4cccc5ccccc45)c3C[C@H]2CN1C(=O)c1ccccc1 | 0.237 (inactive) | 0.822 | -1.61 | -4.2 (inactive) | 0.0329 (inactive) | -0.19 (inactive)
